tim10-1 inh: tim10-1 yeast growth inhibition | S. cerevisiae tim10-1 ts strain growth, BacTiter-Glo, 24 h | inhibition, % at 20 µM | 330,000 compounds, 2.2% hits;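 active means inhibition of at least 40%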;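 further: mutant grown at 25 °C; 0% = DMSO wells with yeast and 100% = wells holding no yeast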
tim23-1 inh: inhibits growth of tim23-1 mutant yeast; S. cerevisiae tim23-1 growth, BacTiter-Glo luminescence, 24 h; inhibition, % at 20 µM; 330,000 compounds, 1.3% hits; AID 463212;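 active means growth inhibition of the mutant yeast at or above 50%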;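 further: temperature-sensitive mutant grown at 25 °C; plate controls were DMSO-treated mutant yeast for no effect and medium wells lacking yeast for full effect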
TIM10 inh: inhibits growth of TIM10 yeast strain | S. cerevisiae TIM10 strain growth, BacTiter-Glo luminescence, 24 h | AID 463195 | inhibition, % at 10 µM | 330,000 compounds, 1.4% hits;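 active means inhibition of 40% or more at the single tested concentration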;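 further: wild-type TIM10 isogenic control strain grown at permissive 25 °C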
SKKanGAS inh: SKKanGAS growth inhibition. S. pyogenes SKKanGAS, kanamycin growth, BacTiter-Glo, 6 h. inhibition, % at 7.5 µM. 300,000 compounds, 1.3% hits. AID 1662;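 active means mean replicate score, as percent of positive control median, at least 50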;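 further: strain carries kanamycin resistance gene driven by streptokinase promoter and grows in 40 µg/ml kanamycin; loss of luminescence reflects streptokinase promoter inhibition or plain growth inhibition; 0% = median of DMSO wells and 100% = positive control at its reference dose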
PfHsp90 set2: reduces growth (ATP signal) of yeast expressing P. falciparum Hsp90 | S. cerevisiae expressing PfHsp90, BacTiter-Glo ATP, 48 h; yeast lacking PDR1 and PDR3 efflux regulators | inhibition, % at 9.4 µM | 310,000 compounds, 0.32% hits;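 active means every replicate shows inhibition above about 80%, whatever the replicate mean, limit read from the data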;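 further: 0% = DMSO neutral controls and 100% = 20 µM radicicol positive controls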
* = called active by the depositor. Compounds with a hit are over-represented: about 4.4% of the library has one in this group of screens.

Cc1ccc(-c2nnc(NC(=O)c3ccco3)o2)c(C)c1 was read as tim10-1 inh 21.9, tim23-1 inh 20.9, TIM10 inh 5.5, SKKanGAS inh 83.7* and PfHsp90 set2 -22.1.
Screening Cc1ccccc1-c1nnc(SCC(=O)Nc2cccnc2Cl)o1 returned tim10-1 inh -13.3, tim23-1 inh 4.1, TIM10 inh -0.1 and PfHsp90 set2 12.4.
Nc1nc(CN2CCN(c3cccc(Cl)c3)CC2)nc(N2CCCc3ccccc32)n1 was read as tim10-1 inh 36.8, tim23-1 inh 46.2, TIM10 inh 19.9, SKKanGAS inh 90.9* and PfHsp90 set2 16.9.
`COC(=O)c1cc(S(=O)(=O)N(Cc2ccccc2)C(C)(C)C)c[nH]1` gave tim10-1 inh 21.0, tim23-1 inh 23.6, TIM10 inh 20.7, SKKanGAS inh -1.2 and PfHsp90 set2 27.2.
For COc1ccc2nc(N3C(=O)CNC3=S)sc2c1 the results were tim10-1 inh 1.5, tim23-1 inh 47.5, TIM10 inh 12.8, SKKanGAS inh 65.4* and PfHsp90 set2 12.5.
CC1(C(=O)NC(=S)NNC(=O)c2ccncc2)CCCCC1 was read as tim10-1 inh 22.4, tim23-1 inh 12.5, TIM10 inh 13.8, SKKanGAS inh 54.5* and PfHsp90 set2 22.2.
O=C(Nc1ccc(NC(=O)c2ccco2)cc1)c1ccco1 was read as tim10-1 inh -22.2, tim23-1 inh 45.7, TIM10 inh 19.1, SKKanGAS inh -1.0 and PfHsp90 set2 3.1.
`O=C(Cc1cccc2ccccc12)N/N=C/c1ccc2cccc(O)c2n1` gave tim10-1 inh 11.3, tim23-1 inh 38.3, TIM10 inh 36.8, SKKanGAS inh 70.5* and PfHsp90 set2 -13.3.
CCCCN(CCCC)S(=O)(=O)c1ccc(C(=O)Nc2nnc(COC)o2)cc1 was read as tim10-1 inh 20.6, tim23-1 inh 19.6, TIM10 inh 3.9, SKKanGAS inh 91.7* and PfHsp90 set2 -13.0.
O=C1NC(Cc2ccccc2)c2nc3ccc(Cl)cc3c(=O)n2-c2ccccc21 (centres undefined) was read as tim10-1 inh 8.0, tim23-1 inh 24.6 and TIM10 inh 10.6.
Screening CC(/C=C/c1ccco1)=N\NC(=O)c1cc(Cl)ccc1O returned tim10-1 inh 9.8, tim23-1 inh 3.6, TIM10 inh 2.6, SKKanGAS inh 69.8* and PfHsp90 set2 -9.3.
`COC(=O)C1CC(O)C(O)C(O)C1` (centres undefined) gave PfHsp90 set2 12.0.
`CCOC(=O)c1ccc(N2C(=O)CC(N3CCC(O)(c4ccc(Br)cc4)CC3)C2=O)cc1` (centres undefined) gave tim10-1 inh 15.4, tim23-1 inh 9.7, TIM10 inh 13.5, SKKanGAS inh 0.2 and PfHsp90 set2 96.4*.
Fc1cccc(CSc2ccc3nnc(-c4ccccn4)n3n2)c1 was read as tim10-1 inh 29.5, tim23-1 inh -8.3, TIM10 inh -14.5 and SKKanGAS inh 0.6.
`COc1cccc(NC(=O)c2cccc(N3C(=O)C4C5C=CC(C5)C4C3=O)c2)c1` (centres undefined) gave tim10-1 inh 2.2, tim23-1 inh 0.5, TIM10 inh 4.7, SKKanGAS inh 5.6 and PfHsp90 set2 -15.2.
For CCOC(=O)c1nc(Nc2ccc(Nc3ccccc3)cc2)c2ccccc2n1 the results were SKKanGAS inh 55.9* and PfHsp90 set2 -9.7.
`COc1cc(C(=O)NNC(=S)NC(=O)c2ccc3c(c2)OCO3)cc(OC)c1OC` gave tim10-1 inh 16.4, tim23-1 inh 18.9, TIM10 inh 31.6 and SKKanGAS inh 76.7*.
O=C(CCC(=O)Nc1ccc(Br)cc1)N/N=C/c1ccccc1O was read as tim10-1 inh -2.2, tim23-1 inh 17.5, TIM10 inh 19.7, SKKanGAS inh 83.1* and PfHsp90 set2 -18.1.
Screening N#Cc1cn(Cc2ccco2)c(=O)[nH]c1=O returned PfHsp90 set2 2.7.
CCOc1ccc(N=c2scc(-c3ccccc3)n2CCO)cc1 was read as tim10-1 inh 23.6, tim23-1 inh 21.7, TIM10 inh 13.1, SKKanGAS inh 0.4 and PfHsp90 set2 4.8.
For O=C(Cc1ccc([N+](=O)[O-])cc1)N/N=C/c1ccc([N+](=O)[O-])o1 the results were tim10-1 inh 16.4, tim23-1 inh 16.1, TIM10 inh -1.1, SKKanGAS inh inconclusive and PfHsp90 set2 -3.3.
Screening COc1ccc(CCNC(=O)c2ccc3ccccc3n2)cc1 returned tim10-1 inh -30.1, tim23-1 inh 14.5, TIM10 inh 2.2, SKKanGAS inh -2.8 and PfHsp90 set2 -11.2.
O=C(NNC(=S)NC(=O)c1ccco1)c1ccc(NC(=O)c2ccccc2)cc1 was read as tim10-1 inh 21.5, tim23-1 inh 16.7, TIM10 inh 8.1, SKKanGAS inh 61.4* and PfHsp90 set2 8.9.
Screening COc1cc(C(=O)NNC(=S)NC(=O)c2ccccc2C)cc(OC)c1OC returned tim10-1 inh 22.1, tim23-1 inh -5.4, TIM10 inh 8.1, SKKanGAS inh 59.9* and PfHsp90 set2 -12.6.
`Nc1nc(CN2CCN(c3ccccc3)CC2)nc(N2CCCc3ccccc32)n1` gave tim10-1 inh 37.6, tim23-1 inh 28.9, TIM10 inh 24.0, SKKanGAS inh 88.4* and PfHsp90 set2 -13.0.
`COC(=O)/C=C1\SC(=Nc2ccc(Cl)c(Cl)c2)NC1=O` gave tim10-1 inh -3.9, tim23-1 inh 14.4, TIM10 inh 10.6, SKKanGAS inh 72.7* and PfHsp90 set2 -17.9.
Screening CC1CCN(Cc2c(C(=O)N/N=C/c3cc(Br)ccc3O)nnn2-c2nonc2N)CC1 returned tim10-1 inh 17.4, tim23-1 inh 25.0, TIM10 inh 14.3, SKKanGAS inh 80.3* and PfHsp90 set2 -8.2.
For CC1CC(C)CN(c2ncc3c(n2)CC(c2ccccc2Cl)CC3=O)C1 (centres undefined) the results were tim10-1 inh 31.8, tim23-1 inh 27.0, TIM10 inh 23.9, SKKanGAS inh 62.6* and PfHsp90 set2 -4.0.
For CCN(CC(=O)NC(C)(C)C)Cc1nc2c(Br)cc(Br)cc2c(=O)[nH]1 the results were tim10-1 inh 19.5, tim23-1 inh 24.0, TIM10 inh 2.7, SKKanGAS inh 51.0* and PfHsp90 set2 6.0.
For Clc1ccc(CN2CCN(c3ncccn3)CC2)cc1 the results were tim10-1 inh -11.5, tim23-1 inh -0.2, TIM10 inh -7.5, SKKanGAS inh 0.7 and PfHsp90 set2 11.1.
CC1CCN(Cc2c(C(=O)N/N=C/c3cc(Cl)ccc3O)nnn2-c2nonc2N)CC1 was read as tim10-1 inh 26.2, tim23-1 inh 24.2, TIM10 inh 25.3, SKKanGAS inh 66.0* and PfHsp90 set2 -10.6.
CC(C)COc1ccc(-c2nn(-c3ccccc3)cc2C(=O)Nc2nccs2)cc1 was read as tim10-1 inh 32.3, tim23-1 inh -6.7, TIM10 inh 5.7, SKKanGAS inh 96.2* and PfHsp90 set2 -7.9.

High-throughput results as filed in PubChem.
